Screening results from PubChem.
A selection: hits, their analogues and other compounds. The true share with any hit is near 6.7%.
T cruzi growth-1 = blocks T. cruzi growth in NIH3T3 culture | T. cruzi beta-gal in NIH3T3, GalScreen luminescence, 90 h | 77,000 tested, 5.9% active | inhibition, % at 8.34 µM;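 active means mean inhibition above about 93%, with at least 55% of replicates each passing it, limit read from the data, passing the limit was not always enough; inconclusive means only one of those two conditions holds; inactive means neither condition holds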
Pf Dd2 growth = blocks growth of Plasmodium falciparum Dd2 parasites. P. falciparum Dd2 growth, SYBR Green, 72 h; active compounds read low. activity change, % at 10 µM. 94,000 tested, 2.3% active; in the data active means activity change below about -80%; inconclusive means no clear call, values can overlap the other calls
C diff HTS = C. difficile growth inhibition. Clostridium difficile clinical isolate growth, OD600, 24 h; active compounds read low. growth activity, negative = inhibition, % at 16 µg/mL (by protocol). 86,000 tested, 0.25% active. AID 1259249;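 active means mean growth activity at or below -80% and every replicate also at or below -80%; inconclusive means mean at or below -80% but some replicate above -80%; inactive means mean growth activity above -80%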;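 further: 0% = DMSO wells and -100% = levofloxacin 16 µg/mL wells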
T cruzi growth-2 = inhibitors of T. cruzi proliferation | inhibition, % at 8.35 µM | 5,600 tested, 72% active | AID 651739 | T. cruzi beta-gal in NIH3T3, GalScreen luminescence, 90 h | shares compounds with T cruzi growth-1;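 active means mean replicate inhibition above about 95% and at least 55% of replicates individually reaching it, limit read from the data; inconclusive means only one of the two criteria is met; inactive means neither criterion is met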
T cruzi growth-3 = Trypanosoma cruzi proliferation inhibition | shares compounds with T cruzi growth-1 | T. cruzi beta-gal in NIH3T3, GalScreen luminescence, 90 h | inhibition, % at 2.09 µM | 5,600 tested, 21% active;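 active means mean inhibition above about 95%, with at least 55% of replicates also reaching it, limit read from the data; inconclusive means meets just one of the two conditions; inactive means meets neither condition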;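 further: plate controls were neutral control median for no effect and positive control median for full effect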
NIH3T3 tox = cytotoxicity in mouse NIH/3T3 fibroblasts; shares compounds with T cruzi growth-1; NIH/3T3 viability, CellTiter-Glo ATP luminescence, 90 h; cytotoxicity (signal decrease), % at 8.35 µM; 5,600 tested, 14% active;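 active means mean signal decrease across replicates above about 35% based on untreated-well scatter, with enough replicates individually passing, limit read from the data; inconclusive means no rule stated though some were filed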;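 further: 0% = median of neutral control wells and 100% = median of positive control wells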
3T3 cytotox 2 = cytotoxicity in mouse NIH/3T3 fibroblasts; inhibition, % at 24.9 µM; AID 651744; 5,600 tested, 56% active; NIH/3T3 viability, CellTiter-Glo ATP luminescence, 90 h; shares compounds with T cruzi growth-1;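 active means mean loss of cell viability signal at or above a set limit, and enough replicates individually reaching it; inconclusive means meets only the mean limit or only the replicate share; inactive means meets neither condition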;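 further: 0% = median of neutral control wells and 100% = median of positive control wells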
* = called active by the depositor; ? = inconclusive; / = no result given.

SMILES | T cruzi growth-1 | Pf Dd2 growth | C diff HTS | T cruzi growth-2 | T cruzi growth-3 | NIH3T3 tox | 3T3 cytotox 2
CN(C)C(=O)c1cccc(-c2ccc(C3[C@@H]4CN(Cc5ccccc5F)C[C@H]3N4)cc2)c1 (stereo partly drawn) | / | -55 | 59 | / | / | / | /
OC[C@H]1Nc2ccc(-c3cccc(F)c3)cc2[C@H]2[C@@H]1CCN2Cc1ccc(F)cc1 | 94 | -73 | 2 | / | / | / | /
COc1ccc(S(=O)(=O)N(C)C[C@H]2OCCCC[C@H](C)Oc3ccc(NC(=O)Cc4ccccc4)cc3C(=O)N([C@@H](C)CO)C[C@H]2C)cc1 | 102 | ? | 6 | / | / | / | /
C[C@@H]1CN([C@@H](C)CO)C(=O)c2cc(NC(=O)Cn3cnnn3)ccc2O[C@@H]1CN(C)C(=O)NC1CCCCC1 | 73 | 26 | -2 | / | / | / | /
C[C@@H]1CN([C@H](C)CO)C(=O)c2cc(C#CCc3ccccc3)cnc2O[C@@H]1CN(C)CC1CCOCC1 | -130 | -57 | 1 | / | / | / | /
O=C(Cc1ccncc1)N1CC[C@H]2[C@H](CO)Nc3ccc(-c4ccccc4)cc3[C@H]21 | / | -65 | -8 | / | / | / | /
O=C(OC[C@@H]1[C@H]2c3ccccc3OC1(CO)N=C1SCCCN12)c1ccccc1 | / | / | -6 | / | / | / | /
C[C@H](CO)N1C[C@H](C)[C@@H](CN(C)C(=O)Nc2ccccc2)Oc2ccc(NS(=O)(=O)c3cn(C)cn3)cc2CC1=O | -19 | 9 | -2 | / | / | / | /
C[C@@H]1CCCCO[C@H](CN(C)S(=O)(=O)c2ccc(F)cc2)[C@H](C)CN([C@H](C)CO)C(=O)c2cc(NS(=O)(=O)c3ccccc3)ccc2O1 | 104* | -46 | 6 | 114* | 79 | 18 | 7
C[C@H](CO)N1C[C@H](C)[C@@H](CN(C)Cc2ccccn2)Oc2cc(C#CCN(C)C)ccc2S1(=O)=O | ? | -28 | 6 | / | / | / | /
CCN1[C@H](C(=O)N[C@H](C)c2ccccc2)[C@@H](CO)[C@@H]2Cn3c(ccc(-c4cccc(F)c4)c3=O)[C@@H]21 | 76 | -9 | 2 | / | / | / | /
Cc1cccc(S(=O)(=O)N2C[C@@H](O)COC[C@H]3O[C@@H](CC(=O)Nc4ccc(-c5ccccc5)cc4)CC[C@@H]32)c1 | 113* | -48 | 9 | 100* | 95 | 7 | 78*
CN1C(=O)c2cc(NC(=O)c3cccc(Cl)c3)ccc2OC[C@H]2O[C@H](CC(=O)NC3CCCCC3)CC[C@H]21 | 82 | -23 | 2 | / | / | / | /
C/C=C/c1cnc2c(c1)C(=O)N([C@H](C)CO)C[C@H](C)[C@H](CN(C)Cc1cccc(C(=O)O)c1)O2 | / | 0 | / | / | / | / | /
CC(C)NC(=O)Nc1ccc2c(c1)C(=O)N(C)[C@H]1CC[C@@H](CC(=O)Nc3ccccc3)O[C@@H]1CO2 | 19 | -9 | -6 | / | / | / | /
O=C(C[C@H]1C[C@@H]2c3cc(NS(=O)(=O)c4ccc(F)cc4)ccc3O[C@@H]2[C@H](CO)O1)NCc1ccc(Oc2ccccc2)cc1 | 118* | -32 | / | 97* | 32 | -10 | 79*
CN(C)c1ccc2c(c1)[C@@H]1C[C@@H](CC(=O)N3CCc4ccccc4C3)O[C@H](CO)[C@@H]1O2 | -1 | -38 | -5 | / | / | / | /
Cc1ccc(S(=O)(=O)N(C)C[C@@H]2OCCCC[C@H](C)Oc3ccc(NC(=O)NC4CCCCC4)cc3C(=O)N([C@H](C)CO)C[C@@H]2C)cc1 | 99* | -48 | -9 | 107* | 64 | -7 | 0
C[C@@H](NC(=O)[C@@H]1[C@@H](CO)[C@@H]2Cn3c(cccc3=O)[C@@H]2N1Cc1cccnc1)c1ccccc1 | 13 | / | 2 | / | / | / | /
C[C@@H]1CCCCO[C@@H](CN(C)Cc2ccc(Cl)c(Cl)c2)[C@H](C)CN([C@H](C)CO)C(=O)c2cc(NS(=O)(=O)c3cccs3)ccc2O1 | ? | -74 | -6 | 109* | 113* | -30 | 107*
CC(C)CC#Cc1ccc([C@@H]2[C@@H](CO)N3CCCCN(C(=O)Nc4ccccc4)C[C@@H]23)cc1 | 111* | 9 | 55 | 97* | 93 | 30 | 103*
CNC[C@H]1Oc2c(NC(=O)c3cc(C)nn3C)cccc2C(=O)N([C@@H](C)CO)C[C@@H]1C | / | 11 | 0 | / | / | / | /
O=C(C1CCC1)N1CCCCN2[C@@H](CO)[C@@H](c3ccc(-c4ccncc4)cc3)[C@@H]2C1 | 109* | 7 | -6 | 105* | 86 | 20 | 51*
C[C@@H]1CCCCO[C@H](CN(C)Cc2ccc3c(c2)OCO3)[C@@H](C)CN([C@H](C)CO)C(=O)c2cc(NC(=O)Nc3ccc4c(c3)OCO4)ccc2O1 | ? | 10 | / | 110* | -16 | -14 | 3
COc1ccc(S(=O)(=O)N2CC[C@H]3[C@H](CO)Nc4ccc(-c5ccccc5F)cc4[C@H]32)cc1 | 42 | -16 | -4 | / | / | / | /
SMILES | T cruzi growth-1 | Pf Dd2 growth | C diff HTS | T cruzi growth-2 | T cruzi growth-3 | NIH3T3 tox | 3T3 cytotox 2
C[C@H]1CCCCO[C@H](CN(C)CC2CCCCC2)[C@@H](C)CN([C@@H](C)CO)C(=O)c2cc(NC(=O)NC3CCCCC3)ccc2O1 | 68 | -12 | / | / | / | / | /
Cc1ccc(-c2ccc3c(c2)O[C@@H](CN(C)Cc2cccnc2)[C@H](C)CN([C@@H](C)CO)S3(=O)=O)cc1 | 117* | -81* | -14 | 98* | 96* | 51* | 100*
C[C@@H]1CN([C@H](C)CO)C(=O)Cc2cc(NC(=O)Nc3ccc4c(c3)OCO4)ccc2O[C@H]1CN(C)Cc1ccc(Oc2ccccc2)cc1 | ? | 9 | -9 | 113* | 69 | 29 | 31*
O=C(CN1CCOCC1)N[C@@H]1CC[C@H](CCNC(=O)C2CCCCC2)O[C@@H]1CO | / | -10 | 1 | / | / | / | /
COc1cccc(CN2C[C@@H]3N[C@H](C2)C3c2ccc(-c3cccc(C#N)c3)cc2)c1 (stereo partly drawn) | / | ? | 43 | / | / | / | /
C[C@@H]1CN([C@@H](C)CO)S(=O)(=O)c2ccc(C#Cc3ccccc3F)cc2O[C@H]1CN(C)C | 21 | -5 | -2 | / | / | / | /
CO[C@@H]1CN(C)C(=O)c2ccc(NC(=O)Nc3cc(F)ccc3F)cc2OC[C@H](C)N(C(=O)c2cnccn2)C[C@H]1C | -30 | -9 | / | / | / | / | /
C[C@@H]1CCCCO[C@@H](CN(C)Cc2ccc(C(F)(F)F)cc2)[C@@H](C)CN([C@@H](C)CO)C(=O)c2cc(NC(=O)Nc3ccc(C(F)(F)F)cc3)ccc2O1 | 87 | -24 | 7 | / | / | / | /
COc1ccc(S(=O)(=O)Nc2ccc3c(c2)C(=O)N([C@@H](C)CO)C[C@H](C)[C@H](CN(C)S(=O)(=O)c2cccs2)OCCCC[C@@H](C)O3)cc1 | 76 | -39 | -6 | / | / | / | /
CCC(=O)N1CC(=O)N2[C@H](CO)[C@H](c3ccc(C#CCc4ccccc4)cc3)[C@@H]2C1 | / | -38 | -1 | / | / | / | /
C[C@H]1CN([C@@H](C)CO)C(=O)Cc2cc(NC(=O)Cc3ccccc3)ccc2O[C@@H]1CN(C)Cc1ccc(-c2ccccc2)cc1 | 107* | -26 | 39 | 113* | 75 | 8 | 73*
CCC(=O)N1CCCCN2[C@H](CO)[C@H](c3ccc(-c4ccc(F)cc4)cc3)[C@@H]2C1 | 106* | 28 | -8 | 78 | -14 | 26 | 54*
COc1ccc(-c2ccc3c(c2)[C@H]2[C@H](CCN2C(=O)Cc2cccnc2)[C@H](CO)N3C)cc1 | 20 | -75 | 45 | / | / | / | /
